Activity calls are given as the source filed them. How the source made its calls: active means hit-call score of the fitted dose curve at least 0.9, where 1 is the maximum; inconclusive means response in the unintended direction; inactive means score below 0.9.

Estrogen receptor (Homo sapiens), sequence (P03372 whole entry, looked up, the tested form may be a part): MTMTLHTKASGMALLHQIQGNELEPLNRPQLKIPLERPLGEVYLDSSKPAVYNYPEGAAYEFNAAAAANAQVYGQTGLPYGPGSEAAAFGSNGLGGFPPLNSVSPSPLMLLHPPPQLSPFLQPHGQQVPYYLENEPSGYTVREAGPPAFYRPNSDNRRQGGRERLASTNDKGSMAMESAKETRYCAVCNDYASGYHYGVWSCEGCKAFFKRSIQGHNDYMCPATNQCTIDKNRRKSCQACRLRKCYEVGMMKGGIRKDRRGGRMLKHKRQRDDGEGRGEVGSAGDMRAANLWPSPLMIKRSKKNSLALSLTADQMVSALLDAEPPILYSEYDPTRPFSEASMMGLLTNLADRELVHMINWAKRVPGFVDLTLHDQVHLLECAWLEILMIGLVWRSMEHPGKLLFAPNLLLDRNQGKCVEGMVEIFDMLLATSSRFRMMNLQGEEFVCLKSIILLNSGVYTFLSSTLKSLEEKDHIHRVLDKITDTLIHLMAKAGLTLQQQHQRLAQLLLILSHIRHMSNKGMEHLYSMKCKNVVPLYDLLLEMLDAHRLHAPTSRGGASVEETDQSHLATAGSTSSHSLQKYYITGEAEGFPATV

The assay concerns the target Estrogen receptor (Homo sapiens) (UniProt P03372). As to the kind of experiment: OT_ER_ERaERa_1440: Odyssey Thera (OT) 24-hour HEK293T Protein-Complementation Assay for Estrogen Receptor-alpha/-alpha Homodimer (AID 2283349).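 Further: hits raise fluorescence above DMSO for agonists and antagonists alike.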 The procedure, abridged: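 HEK293T, stable ERα LBD (aa 310-547) homodimer PCA; 24 h compound exposure; mean fluorescence intensity (nuclear for agonists, nuclear plus cytoplasmic for antagonists) vs vehicle; positive fitting direction, DMSO baseline.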
Take `CCCCCCCC/C=C\CCCCCCCC(=O)OC[C@@H](O)[C@H]1OC[C@H](O)[C@H]1O`: the result was inactive. Turning to `c1ccc2ncccc2c1`, the molecule was called inactive. Same read-out and setting: the entry for `Cn1c(=O)c2[nH]cnc2n(C)c1=O` is “inactive”; for `O=C(O)[C@H](O)[C@@H](O)C(=O)O` it is “inactive”; for `c1ccc2cc3ccccc3cc2c1` it is “inactive”. The same measure, in the same setting: the entry for `COCc1nnc(-c2ccc[n+]([O-])c2)n1-c1c(Cl)c(Cl)cc2[nH]c(=O)c(=O)[nH]c12` is “inactive”. For `OC[C@H]1O[C@@](CO)(O[C@H]2O[C@H](CO)[C@@H](O)[C@H](O)[C@H]2O)[C@@H](O)[C@@H]1O`, the result was inactive.

As to `NC(N)=O`, the call was inactive. For orientation: AC50 means the concentration at which the activity in the assay is half-maximal. `OCCNCCO`: the AC50 is 11.9 µM (active). Consider `CC(C)CC(C)O` (configuration not stated), for which the call was inactive. Consider `CC(C)c1nnc2ccc(-c3ocnc3-c3cc(F)ccc3F)cn12`, for which the molecule was called inactive. The same measure, in the same setting: the entry for `O=C(O)c1cccc(C(=O)O)c1` is “inactive”; for `CCOc1ccc2[nH]cc(C(=O)NCc3ccccc3)c(=O)c2n1` it is “inactive”; for `O=S1(=O)CCCO1` it is “inactive”. Still for that read-out and setting: under `NC(=O)N(O)[C@@H]1COc2cc(OCc3ccccc3)ccc21` stands “inactive”. For the molecule `O=C(O)CO`, the molecule was classed as inactive. Same read-out and setting: the entry for `CC[C@H](C)C(=O)O[C@H]1C[C@H](O)C=C2C=C[C@H](C)[C@H](CC[C@@H](O)C[C@@H](O)CC(=O)O)[C@H]21` is “inactive”. The same measure, in the same setting: the entry for `O=C(NO)C1(NS(=O)(=O)c2ccc(Oc3ccc(F)cc3)cc2)CCOCC1` is “inactive”; for `OCCOCCOCCO` it is “inactive”; for `CCCCCCCCCCCCCCO` it is “inactive”. The same measure, in the same setting: under `CCCOc1ccc(S(=O)(=O)N2CCN(CC)CC2)cc1-c1nc2c(CC)n(Cc3ccccn3)nc2c(=O)[nH]1` stands “inactive”; under `NC(=O)NN=Cc1ccc([N+](=O)[O-])o1`, “inactive”.

Values taken from PubChem BioAssay (EPA / NIEHS).
